# Reference: PubChem BioAssay AID1159580 (chemical genetic matrix, 2015)
# Several values for one entry are separate records, joined by “and”; a condition that tells them apart may be missing. Equal entries are not always repeated. The whole screen tested about 5,500 compounds, of which about 2,000 (36%) were called active. Roughly 18% stayed inconclusive and do not appear here. Some of the results follow. Unmarked numbers belong to inactive results. Cut-off read from the data, not from the text of the source: active = normalized growth mostly below about 0.91 (no sharp cut-off); inconclusive = no clear call, values can overlap the other calls; inactive = mostly above about 0.92.
# Test: chemical genetic growth profiling, strain panel (AID 1159580);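 note: tested at 20 µM; growth read once vehicle control cultures reached saturation at 30 °C; 1 = growth at the plate median or of vehicle wells; lower values mean less growth of the strain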
# Conditions: S. cerevisiae deletion strains, growth OD
structure (smiles),measurement,setting,value
C=CC1=C(C)/C(=C/c2[nH]c(Cc3[nH]c(/C=C4\NC(=O)C(C)=C4C=C)c(C)c3CCC(=O)O)c(CCC(=O)O)c2C)NC1=O,normalized growth,"locus YAL013W, strain DEP1, stronger effect = lower value",1.02
same,normalized growth,"locus YAL021C, strain ccr4, stronger effect = lower value",0.949
same,normalized growth,"locus YAL026C, strain drs2, stronger effect = lower value",0.982
same,normalized growth,"locus YAL030W, strain snc1, stronger effect = lower value",0.996
same,normalized growth,"locus YBL061C, strain skt5, stronger effect = lower value",0.993
same,normalized growth,"locus YBR009C, strain hhf1, stronger effect = lower value",1.03
same,normalized growth,"locus YBR021W, strain FUR4, stronger effect = lower value",1.02
same,normalized growth,"locus YBR023C, strain chs3, stronger effect = lower value",0.993
same,normalized growth,"locus YBR171W, strain sec66, stronger effect = lower value",0.982
same,normalized growth,"locus YBR229C, strain ROT2, stronger effect = lower value",1.01
same,normalized growth,"locus YBR231C, strain swc5, stronger effect = lower value",1
same,normalized growth,"locus YBR279W, strain paf1, stronger effect = lower value",0.995
same,normalized growth,"locus YCL011C, strain gbp2, stronger effect = lower value",0.984
same,normalized growth,"locus YCL016C, strain dcc1, stronger effect = lower value",0.994
same,normalized growth,"locus YCL029C, strain bik1, stronger effect = lower value",1.02
same,normalized growth,"locus YCL061C, strain MRC1, stronger effect = lower value",0.978
same,normalized growth,"locus YCL069W, strain vba3, stronger effect = lower value",0.986
same,normalized growth,"locus YCR088W, strain abp1, stronger effect = lower value",0.98
same,normalized growth,"locus YDL005C, strain med2, stronger effect = lower value",0.981
same,normalized growth,"locus YDL035C, strain GPR1, stronger effect = lower value",1.02
same,normalized growth,"locus YDL040C, strain nat1, stronger effect = lower value",0.979
same,normalized growth,"locus YDL074C, strain BRE1, stronger effect = lower value",1.03
same,normalized growth,"locus YDL101C, strain DUN1, stronger effect = lower value",1.01
same,normalized growth,"locus YDL134C, strain PPH21, stronger effect = lower value",1.02
same,normalized growth,"locus YDL185W, strain tfp1, stronger effect = lower value",1.01
same,normalized growth,"locus YDL192W, strain arf1, stronger effect = lower value",1.02
same,normalized growth,"locus YDR001C, strain nth1, stronger effect = lower value",0.979
same,normalized growth,"locus YDR069C, strain doa4, stronger effect = lower value",0.998
same,normalized growth,"locus YDR101C, strain arx1, stronger effect = lower value",1.03
same,normalized growth,"locus YDR137W, strain rgp1, stronger effect = lower value",0.931
same,normalized growth,"locus YDR159W, strain sac3, stronger effect = lower value",1.02
same,normalized growth,"locus YDR162C, strain NBP2, stronger effect = lower value",1.04
same,normalized growth,"locus YDR195W, strain ref2",0.992
same,normalized growth,"locus YDR297W, strain sur2, stronger effect = lower value",0.978
same,normalized growth,"locus YDR318W, strain mcm21, stronger effect = lower value",1.02
same,normalized growth,"locus YDR334W, strain swr1, stronger effect = lower value",0.955
same,normalized growth,"locus YDR335W, strain msn5, stronger effect = lower value",0.974
same,normalized growth,"locus YDR388W, stronger effect = lower value",1.02
same,normalized growth,"locus YDR392W, strain spt3, stronger effect = lower value",0.916
same,normalized growth,"locus YDR502C, strain sam2, stronger effect = lower value",1
same,normalized growth,"locus YEL003W, strain gim4, stronger effect = lower value",0.981
same,normalized growth,"locus YEL037C, strain rad23, stronger effect = lower value",0.984
same,normalized growth,"locus YEL061C, strain CIN8 (second series), stronger effect = lower value",0.989
same,normalized growth,"locus YEL061C, strain CIN8, stronger effect = lower value",1
same,normalized growth,"locus YER015W, strain faa2, stronger effect = lower value",0.99
same,normalized growth,"locus YER016W, strain bim1, stronger effect = lower value",0.992
same,normalized growth,"locus YER110C, stronger effect = lower value",1.01
same,normalized growth,"locus YER111C, strain swi4, stronger effect = lower value",1
same,normalized growth,"locus YER155C, strain BEM2 (second series), stronger effect = lower value",1.02
same,normalized growth,"locus YER155C, strain BEM2, stronger effect = lower value",1.01
same,normalized growth,"locus YER167W, strain BCK2, stronger effect = lower value",1.01
same,normalized growth,"locus YFR010W, strain ubp6, stronger effect = lower value",0.985
same,normalized growth,"locus YGL078C, strain dbp3, stronger effect = lower value",1.04
same,normalized growth,"locus YGL086W, strain mad1, stronger effect = lower value",1.03
same,normalized growth,"locus YGL167C, strain pmr1, stronger effect = lower value",0.995
same,normalized growth,"locus YGL173C, strain kem1, stronger effect = lower value",0.975
same,normalized growth,"locus YGL227W, strain vid30, stronger effect = lower value",0.994
same,normalized growth,"locus YGL240W, strain doc1, stronger effect = lower value",1.02
same,normalized growth,"locus YGL248W, strain PDE1, stronger effect = lower value",1.02
same,normalized growth,"locus YGL253W, strain hxk2, stronger effect = lower value",1.01
same,normalized growth,"locus YGR078C, strain PAC10, stronger effect = lower value",1
same,normalized growth,"locus YGR135W, strain pre9, stronger effect = lower value",0.993
same,normalized growth,"locus YGR252W, strain gcn5, stronger effect = lower value",0.99
same,normalized growth,"locus YHR013C, strain ard1, stronger effect = lower value",0.97
same,normalized growth,"locus YHR027C, strain rpn1, stronger effect = lower value",0.987
same,normalized growth,"locus YHR030C, strain SLT2, stronger effect = lower value",1.01 and 1.03
same,normalized growth,"locus YHR079C, strain IRE1 (second series), stronger effect = lower value",1.01
same,normalized growth,"locus YHR079C, strain IRE1, stronger effect = lower value",1.04
same,normalized growth,"locus YHR094C, strain hxt1, stronger effect = lower value",1.01
same,normalized growth,"locus YHR129C, strain ARP1, stronger effect = lower value",1
same,normalized growth,"locus YHR142W, strain chs7, stronger effect = lower value",0.932
same,normalized growth,"locus YHR200W, strain rpn10, stronger effect = lower value",1.02
same,normalized growth,"locus YIL066C, strain RNR3, stronger effect = lower value",1.02
same,normalized growth,"locus YIL073C, strain SPO22, stronger effect = lower value",1.15
same,normalized growth,"locus YIL125W, strain kgd1, stronger effect = lower value",1.05
same,normalized growth,"locus YIR030C, strain dcg1, stronger effect = lower value",1.02
same,normalized growth,"locus YJL092W, strain hpr5, stronger effect = lower value",0.961
same,normalized growth,"locus YJL095W, strain BCK1 (second series), stronger effect = lower value",0.994
same,normalized growth,"locus YJL095W, strain BCK1, stronger effect = lower value",1.02 and 0.973
same,normalized growth,"locus YJL115W, strain asf1, stronger effect = lower value",0.978
same,normalized growth,"locus YJL129C, strain trk1, stronger effect = lower value",0.97
same,normalized growth,"locus YJL134W, strain LCB3, stronger effect = lower value",1.01
same,normalized growth,"locus YJL154C, strain vps35, stronger effect = lower value",0.982
same,normalized growth,"locus YJL164C, strain tpk1, stronger effect = lower value",0.973
same,normalized growth,"locus YJL166W, strain qcr8, stronger effect = lower value",0.997
same,normalized growth,"locus YJL168C, strain set2, stronger effect = lower value",1.01
same,normalized growth,"locus YJL187C, strain SWE1 (second series), stronger effect = lower value",0.998
same,normalized growth,"locus YJL187C, strain SWE1, stronger effect = lower value",0.983
same,normalized growth,"locus YJR043C, strain POL32, stronger effect = lower value",1.02
same,normalized growth,"locus YJR066W, strain TOR1, stronger effect = lower value",1
same,normalized growth,"locus YJR075W, strain HOC1, stronger effect = lower value",1.01
same,normalized growth,"locus YKL009W, strain mrt4, stronger effect = lower value",1.16 [resistant] (active)
same,normalized growth,"locus YKL068W, stronger effect = lower value",1.03
same,normalized growth,"locus YKL085W, strain MDH1 (second series), stronger effect = lower value",1.04
same,normalized growth,"locus YKL085W, strain MDH1, stronger effect = lower value",1.04
same,normalized growth,"locus YKL160W, strain elf1, stronger effect = lower value",0.972
same,normalized growth,"locus YKR001C, strain vps1, stronger effect = lower value",1.05
same,normalized growth,"locus YKR026C, strain gcn3, stronger effect = lower value",0.986
same,normalized growth,"locus YKR091W, strain srl3, stronger effect = lower value",0.982
same,normalized growth,"locus YLL001W, strain dnm1, stronger effect = lower value",0.988
same,normalized growth,"locus YLL026W, stronger effect = lower value",0.99
same,normalized growth,"locus YLL041C, strain sdh2, stronger effect = lower value",0.979
same,normalized growth,"locus YLR027C, strain aat2, stronger effect = lower value",0.979
same,normalized growth,"locus YLR039C, strain RIC1, stronger effect = lower value",1
same,normalized growth,"locus YLR058C, strain SHM2, stronger effect = lower value",1
same,normalized growth,"locus YLR102C, strain apc9, stronger effect = lower value",1.02
same,normalized growth,"locus YLR113W, strain HOG1, stronger effect = lower value",0.964
same,normalized growth,"locus YLR221C, strain rsa3, stronger effect = lower value",0.966
same,normalized growth,"locus YLR258W, strain gsy2, stronger effect = lower value",1
same,normalized growth,"locus YLR262C, strain YPT6 (second series), stronger effect = lower value",0.963
same,normalized growth,"locus YLR262C, strain YPT6, stronger effect = lower value",1.08
same,normalized growth,"locus YLR268W, strain sec22, stronger effect = lower value",1.03
same,normalized growth,"locus YLR320W, strain mms22, stronger effect = lower value",1.02
same,normalized growth,"locus YLR330W, strain CHS5, stronger effect = lower value",1.01
same,normalized growth,"locus YLR342W, strain FKS1 (second series), stronger effect = lower value",1.01
same,normalized growth,"locus YLR342W, strain FKS1, stronger effect = lower value",0.992
same,normalized growth,"locus YLR357W, strain rsc2, stronger effect = lower value",1.01
same,normalized growth,"locus YLR370C, strain arc18, stronger effect = lower value",0.976
same,normalized growth,"locus YLR371W, strain rom2, stronger effect = lower value",1.03
same,normalized growth,"locus YLR384C, strain iki3, stronger effect = lower value",0.987
same,normalized growth,"locus YLR418C, strain cdc73, stronger effect = lower value",1.03
same,normalized growth,"locus YML016C, strain PPZ1, stronger effect = lower value",1
same,normalized growth,"locus YML032C, strain rad52, stronger effect = lower value",1.03
same,normalized growth,"locus YML120C, strain ndi1, stronger effect = lower value",0.961
same,normalized growth,"locus YML124C, strain tub3, stronger effect = lower value",1.02
same,normalized growth,"locus YMR058W, strain fet3, stronger effect = lower value",0.971
same,normalized growth,"locus YMR078C, strain ctf18, stronger effect = lower value",1.04
same,normalized growth,"locus YMR125W, strain sto1, stronger effect = lower value",1.02
same,normalized growth,"locus YMR129W, stronger effect = lower value",0.988
same,normalized growth,"locus YMR205C, strain PFK2, stronger effect = lower value",1.02
same,normalized growth,"locus YMR223W, strain ubp8, stronger effect = lower value",1
same,normalized growth,"locus YMR231W, strain pep5, stronger effect = lower value",0.99
same,normalized growth,"locus YMR263W, strain SAP30, stronger effect = lower value",1
same,normalized growth,"locus YMR307W, strain GAS1, stronger effect = lower value",0.968
same,normalized growth,"locus YNL067W, strain RPL9B, stronger effect = lower value",0.999
same,normalized growth,"locus YNL071W, strain lat1, stronger effect = lower value",0.988
same,normalized growth,"locus YNL183C, strain NPR1, stronger effect = lower value",0.919
same,normalized growth,"locus YNL209W, strain ssb2, stronger effect = lower value",0.987
same,normalized growth,"locus YNL233W, strain BNI4, stronger effect = lower value",1.01
same,normalized growth,"locus YNL248C, strain rpa49, stronger effect = lower value",0.938
same,normalized growth,"locus YNL250W, strain rad50, stronger effect = lower value",1.01
same,normalized growth,"locus YNL271C, strain bni1, stronger effect = lower value",1.03
same,normalized growth,"locus YNL298W, strain CLA4, stronger effect = lower value",1.02
same,normalized growth,"locus YNL307C, strain MCK1, stronger effect = lower value",1.01
same,normalized growth,"locus YNL322C, strain KRE1 (second series), stronger effect = lower value",0.982
same,normalized growth,"locus YNL322C, strain KRE1, stronger effect = lower value",1.01
same,normalized growth,"locus YNR049C, strain mso1, stronger effect = lower value",0.981
same,normalized growth,"locus YNR052C, strain pop2, stronger effect = lower value",1.01
same,normalized growth,"locus YOL012C, strain htz1",0.856
same,normalized growth,"locus YOL147C, strain pex11, stronger effect = lower value",1.02
same,normalized growth,"locus YOR001W, strain rrp6, stronger effect = lower value",0.951
same,normalized growth,"locus YOR061W, strain CKA2, stronger effect = lower value",1.03
same,normalized growth,"locus YOR069W, strain VPS5, stronger effect = lower value",1.01
same,normalized growth,"locus YOR070C, strain gyp1, stronger effect = lower value",0.996
same,normalized growth,"locus YOR080W, strain dia2, stronger effect = lower value",0.986
same,normalized growth,"locus YOR083W, strain WHI5, stronger effect = lower value",0.94
same,normalized growth,"locus YOR106W, strain vam3, stronger effect = lower value",0.951
same,normalized growth,"locus YOR136W, strain idh2, stronger effect = lower value",1.02
same,normalized growth,"locus YOR144C, strain elg1, stronger effect = lower value",1.01
same,normalized growth,"locus YOR184W, strain ser1, stronger effect = lower value",1.07
same,normalized growth,"locus YOR231W, strain MKK1, stronger effect = lower value",1.03
same,normalized growth,"locus YOR265W, strain rbl2, stronger effect = lower value",0.985
same,normalized growth,"locus YOR270C, strain vph1, stronger effect = lower value",0.971
same,normalized growth,"locus YOR290C, strain snf2, stronger effect = lower value",1.01
same,normalized growth,"locus YOR316C, strain cot1, stronger effect = lower value",1.02
same,normalized growth,"locus YPL051W, strain arl3, stronger effect = lower value",0.969
same,normalized growth,"locus YPL055C, strain LGE1, stronger effect = lower value",0.995
same,normalized growth,"locus YPL078C, strain atp4, stronger effect = lower value",0.939
same,normalized growth,"locus YPL106C, strain sse1, stronger effect = lower value",0.949
same,normalized growth,"locus YPL240C, strain hsp82, stronger effect = lower value",0.982
same,normalized growth,"locus YPL241C, strain CIN2, stronger effect = lower value",1.01
same,normalized growth,"locus YPL256C, strain CLN2, stronger effect = lower value",1.06
same,normalized growth,"locus YPR119W, strain clb2, stronger effect = lower value",1.01
same,normalized growth,"locus YPR163C, strain tif3, stronger effect = lower value",1.02
same,normalized growth,"locus YPR167C, strain met16, stronger effect = lower value",1.02
same,normalized growth,"strain wtn01, stronger effect = lower value",1.04
